{"source": "the supplement of paper PMC11219838", "conditions_in_all_cases": "60 µM; 5 days; temperature: 20 °C", "key": {"Meloidogyne hapla J2": {"test_system": "Meloidogyne hapla J2", "assay": "proportion of mobile M. hapla J2 relative to DMSO control (fraction of DMSO control); higher = more viable, less nematicidal, active = 0.7 or less", "summary_of_the_method": "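Compound was pinned to 60 µM final (0.6% v/v DMSO) into 96-well wells, each holding about 25 M. hapla J2 in distilled water. Plates were sealed and shaken for 5 days at 20 °C and 200 rpm, then given 2 µL 1 M NaOH per well. Microscopic mobility scores were normalised to the mean of the plate's own DMSO wells, eight per plate, with two biological replicates averaged.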"}, "Ditylenchus dipsaci": {"test_system": "Ditylenchus dipsaci", "assay": "proportion of mobile D. dipsaci (mixed stage) relative to DMSO control (fraction of DMSO control); higher = more viable, less nematicidal, active = 0.86 or less; extreme values may be limits of the assay", "summary_of_the_method": "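Mobility values are relative to DMSO controls and are averages of two biological replicates. For each well of a 96-well plate, about 20 D. dipsaci worms, grown on pea plants in Gamborg B-5 agar and funnel-extracted into water, were dispensed in distilled water. Plates received pinned compound at 60 µM final with 0.6% v/v DMSO and were sealed and shaken at 200 rpm for 5 days at 20 °C before 2 µL 1 M NaOH was added and mobile worms were scored by microscope.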"}, "[1]": {"test_system": "Caenorhabditis elegans dauer (daf-2(e1370))", "assay": "proportion of mobile C. elegans dauer larvae relative to DMSO control (fraction of DMSO control); higher = more viable, less nematicidal, active = 0.63 or less; extreme values may be limits of the assay", "summary_of_the_method": "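Synchronized C. elegans daf-2(e1370) larvae were held at 25 °C for 48 h on MYOB plates with E. coli OP50 to form dauers, and about 20 dauers were added per 96-well well in liquid NGM. Compound was pinned to 60 µM final (0.6% v/v DMSO), and sealed plates were shaken at 200 rpm for 5 days at 20 °C. The proportion of mobile worms was scored under a dissection microscope relative to DMSO controls and averaged over two biological replicates.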"}}, "note": "Unmarked numbers belong to inactive results."}
{"smiles": "CCOc1nc(C)ccc1-c1noc(-c2ccccc2F)n1", "values": [{"measurement": "proportion of mobile M. hapla J2", "setting": "Meloidogyne hapla J2", "result": 0.851}, {"measurement": "proportion of mobile D. dipsaci", "setting": "Ditylenchus dipsaci", "result": 1}]}
{"smiles": "Cc1ccc(-c2noc(-c3cccc(C)c3)n2)cc1", "values": [{"measurement": "proportion of mobile M. hapla J2", "setting": "Meloidogyne hapla J2", "result": 0.947}, {"measurement": "proportion of mobile D. dipsaci", "setting": "Ditylenchus dipsaci", "result": 1}]}
{"smiles": "CC(Oc1ccccc1)c1nc(-c2cccnc2)no1", "note": "(configuration not stated)", "values": [{"measurement": "proportion of mobile M. hapla J2", "setting": "Meloidogyne hapla J2", "result": 1.06}, {"measurement": "proportion of mobile D. dipsaci", "setting": "Ditylenchus dipsaci", "result": 1}]}
{"smiles": "O=C(Nc1cccnc1)c1ccccc1-c1nc(-c2ccc(Cl)cc2)no1", "values": [{"measurement": "proportion of mobile M. hapla J2", "setting": "Meloidogyne hapla J2", "result": 0.934}, {"measurement": "proportion of mobile D. dipsaci", "setting": "Ditylenchus dipsaci", "result": 1}]}
{"smiles": "COc1ccc(-c2nnc(SCc3ccc(C#N)cc3)o2)cc1", "values": [{"measurement": "proportion of mobile M. hapla J2", "setting": "Meloidogyne hapla J2", "result": 0.942}, {"measurement": "proportion of mobile D. dipsaci", "setting": "Ditylenchus dipsaci", "result": 1}]}
{"smiles": "COc1ccccc1CC(=O)Nc1ccc(-c2noc(-c3ccccc3C)n2)cc1", "values": [{"measurement": "proportion of mobile M. hapla J2", "setting": "Meloidogyne hapla J2", "result": 0.743}, {"measurement": "proportion of mobile D. dipsaci", "setting": "Ditylenchus dipsaci", "result": 1}]}
{"smiles": "COc1ccc(Cl)cc1-c1noc(-c2ccc(Cl)cc2)n1", "values": [{"measurement": "proportion of mobile M. hapla J2", "setting": "Meloidogyne hapla J2", "result": 0.906}, {"measurement": "proportion of mobile D. dipsaci", "setting": "Ditylenchus dipsaci", "result": 1}]}
{"smiles": "O=C(CSc1nnc(-c2ccc(Cl)cc2Cl)o1)Nc1ccccn1", "values": [{"measurement": "proportion of mobile M. hapla J2", "setting": "Meloidogyne hapla J2", "result": 0.838}, {"measurement": "proportion of mobile D. dipsaci", "setting": "Ditylenchus dipsaci", "result": 1}]}
{"smiles": "CN(C)c1ccc(-c2nnc(SCc3ccccc3)o2)cc1", "values": [{"measurement": "proportion of mobile M. hapla J2", "setting": "Meloidogyne hapla J2", "result": 0.991}, {"measurement": "proportion of mobile D. dipsaci", "setting": "Ditylenchus dipsaci", "result": 1}]}
{"smiles": "CCOc1ccc(-c2nc(-c3ccc(Cl)cc3)no2)cc1", "values": [{"measurement": "proportion of mobile M. hapla J2", "setting": "Meloidogyne hapla J2", "result": 1}, {"measurement": "proportion of mobile D. dipsaci", "setting": "Ditylenchus dipsaci", "result": 1}]}
{"smiles": "COc1ccccc1NC(=O)c1ccccc1-c1nc(-c2ccccc2F)no1", "values": [{"measurement": "proportion of mobile M. hapla J2", "setting": "Meloidogyne hapla J2", "result": 1.02}, {"measurement": "proportion of mobile D. dipsaci", "setting": "Ditylenchus dipsaci", "result": 1}]}
{"smiles": "O=C(CSc1nnc(-c2ccco2)o1)NC1CCCCC1", "values": [{"measurement": "proportion of mobile M. hapla J2", "setting": "Meloidogyne hapla J2", "result": 0.824}, {"measurement": "proportion of mobile D. dipsaci", "setting": "Ditylenchus dipsaci", "result": 1}]}
{"smiles": "COc1ccc(NC(=O)CSc2nnc(-c3ccc(Br)cc3)o2)cc1", "values": [{"measurement": "proportion of mobile M. hapla J2", "setting": "Meloidogyne hapla J2", "result": 1.02}, {"measurement": "proportion of mobile D. dipsaci", "setting": "Ditylenchus dipsaci", "result": 1}]}
{"smiles": "Clc1ccccc1-c1noc(COc2ccc(Br)cc2)n1", "values": [{"measurement": "proportion of mobile M. hapla J2", "setting": "Meloidogyne hapla J2", "result": 1.05}, {"measurement": "proportion of mobile D. dipsaci", "setting": "Ditylenchus dipsaci", "result": 1}]}
{"smiles": "CCOc1nc(-c2ccccc2)ccc1-c1noc(-c2cccc(OC)c2)n1", "values": [{"measurement": "proportion of mobile M. hapla J2", "setting": "Meloidogyne hapla J2", "result": 0.759}, {"measurement": "proportion of mobile D. dipsaci", "setting": "Ditylenchus dipsaci", "result": 1}]}
{"smiles": "COc1ccc(-c2noc(-c3ccccc3Cl)n2)cc1", "values": [{"measurement": "proportion of mobile C. elegans dauer larvae", "setting": "[1]", "result": 1}, {"measurement": "proportion of mobile D. dipsaci", "setting": "Ditylenchus dipsaci", "result": 1}]}
{"smiles": "CC1CC(C)CN(C(=O)CSc2nnc(-c3ccccc3)o2)C1", "note": "(configuration not stated)", "values": [{"measurement": "proportion of mobile C. elegans dauer larvae", "setting": "[1]", "result": 1}, {"measurement": "proportion of mobile D. dipsaci", "setting": "Ditylenchus dipsaci", "result": 1}]}
{"smiles": "COc1ccccc1OCc1nc(-c2ccccc2)no1", "values": [{"measurement": "proportion of mobile C. elegans dauer larvae", "setting": "[1]", "result": 1}, {"measurement": "proportion of mobile D. dipsaci", "setting": "Ditylenchus dipsaci", "result": 1}]}
{"smiles": "Clc1ccc(SCc2nc(-c3cccnc3)no2)cc1", "values": [{"measurement": "proportion of mobile C. elegans dauer larvae", "setting": "[1]", "result": "0.156 (active)"}, {"measurement": "proportion of mobile D. dipsaci", "setting": "Ditylenchus dipsaci", "result": 1}]}
{"smiles": "CC(C)(C)c1ccc(-c2nnc(SCC(=O)c3ccc(F)cc3)o2)cc1", "values": [{"measurement": "proportion of mobile C. elegans dauer larvae", "setting": "[1]", "result": 1}, {"measurement": "proportion of mobile D. dipsaci", "setting": "Ditylenchus dipsaci", "result": 1}]}
{"smiles": "Cc1ccc(-c2nc(-c3ccccc3)no2)cc1", "values": [{"measurement": "proportion of mobile C. elegans dauer larvae", "setting": "[1]", "result": 1}, {"measurement": "proportion of mobile D. dipsaci", "setting": "Ditylenchus dipsaci", "result": 1}]}
{"smiles": "COc1ccc(-c2nnc(SCc3csc(N)n3)o2)cc1", "values": [{"measurement": "proportion of mobile C. elegans dauer larvae", "setting": "[1]", "result": 1}, {"measurement": "proportion of mobile D. dipsaci", "setting": "Ditylenchus dipsaci", "result": 1}]}
{"smiles": "Cc1cc(OCc2nc(-c3ccccn3)no2)ccc1Br", "values": [{"measurement": "proportion of mobile C. elegans dauer larvae", "setting": "[1]", "result": 1}, {"measurement": "proportion of mobile D. dipsaci", "setting": "Ditylenchus dipsaci", "result": 1}]}
{"smiles": "CCCc1ccc(-c2nc(-c3cccnc3)no2)cc1", "values": [{"measurement": "proportion of mobile C. elegans dauer larvae", "setting": "[1]", "result": 0.926}, {"measurement": "proportion of mobile D. dipsaci", "setting": "Ditylenchus dipsaci", "result": "0.562 (active)"}]}
{"smiles": "Cc1ccc(-c2nnc(SCC(=O)Nc3ccccc3)o2)cc1", "values": [{"measurement": "proportion of mobile C. elegans dauer larvae", "setting": "[1]", "result": 1}, {"measurement": "proportion of mobile D. dipsaci", "setting": "Ditylenchus dipsaci", "result": 1}]}
{"smiles": "CC(=O)Nc1ccc(C(=O)CSc2nnc(-c3cccc(Br)c3)o2)cc1", "values": [{"measurement": "proportion of mobile C. elegans dauer larvae", "setting": "[1]", "result": 1}, {"measurement": "proportion of mobile D. dipsaci", "setting": "Ditylenchus dipsaci", "result": 1}]}
{"smiles": "Brc1ccc(-c2noc(COc3ccccc3)n2)cc1", "values": [{"measurement": "proportion of mobile C. elegans dauer larvae", "setting": "[1]", "result": 1}, {"measurement": "proportion of mobile D. dipsaci", "setting": "Ditylenchus dipsaci", "result": 1}]}
{"smiles": "CCc1ccc(C(=O)Nc2ccccc2-c2nc(-c3cccnc3)no2)cc1", "values": [{"measurement": "proportion of mobile C. elegans dauer larvae", "setting": "[1]", "result": 1}, {"measurement": "proportion of mobile D. dipsaci", "setting": "Ditylenchus dipsaci", "result": 1}]}
{"smiles": "Cc1cc(Br)ccc1OCc1nc(-c2cccnc2)no1", "values": [{"measurement": "proportion of mobile C. elegans dauer larvae", "setting": "[1]", "result": 1}, {"measurement": "proportion of mobile D. dipsaci", "setting": "Ditylenchus dipsaci", "result": 1}]}
{"smiles": "Clc1ccc(CSc2nnc(-c3ccc(Cl)cc3)o2)cc1", "values": [{"measurement": "proportion of mobile C. elegans dauer larvae", "setting": "[1]", "result": 1}, {"measurement": "proportion of mobile D. dipsaci", "setting": "Ditylenchus dipsaci", "result": 1}]}
{"smiles": "O=C(Nc1ccccc1-c1nc(-c2ccncc2)no1)c1cccc(Cl)c1", "values": [{"measurement": "proportion of mobile C. elegans dauer larvae", "setting": "[1]", "result": 1}, {"measurement": "proportion of mobile D. dipsaci", "setting": "Ditylenchus dipsaci", "result": 1}]}
{"smiles": "CCCCC(=O)Nc1ccccc1-c1nc(-c2ccccn2)no1", "values": [{"measurement": "proportion of mobile C. elegans dauer larvae", "setting": "[1]", "result": 1}, {"measurement": "proportion of mobile D. dipsaci", "setting": "Ditylenchus dipsaci", "result": 1}]}
{"smiles": "C(=C\\c1ccccc1)/CSc1nnc(-c2ccncc2)o1", "values": [{"measurement": "proportion of mobile C. elegans dauer larvae", "setting": "[1]", "result": 1}, {"measurement": "proportion of mobile D. dipsaci", "setting": "Ditylenchus dipsaci", "result": 1}]}
{"smiles": "Cc1ncc2c(c1-c1noc(-c3ccccc3)n1)CCC2", "values": [{"measurement": "proportion of mobile C. elegans dauer larvae", "setting": "[1]", "result": 0.929}, {"measurement": "proportion of mobile D. dipsaci", "setting": "Ditylenchus dipsaci", "result": 1}]}
{"smiles": "CCOc1cc(-c2nc(-c3ccc(C)nc3OCC)no2)cc(OCC)c1OCC", "values": [{"measurement": "proportion of mobile C. elegans dauer larvae", "setting": "[1]", "result": 1}, {"measurement": "proportion of mobile D. dipsaci", "setting": "Ditylenchus dipsaci", "result": 1}]}
{"smiles": "COc1cccc(-c2noc(COc3ccccc3Cl)n2)c1", "values": [{"measurement": "proportion of mobile C. elegans dauer larvae", "setting": "[1]", "result": 1}, {"measurement": "proportion of mobile D. dipsaci", "setting": "Ditylenchus dipsaci", "result": 1}]}
{"smiles": "CCc1cccc(CC)c1NC(=O)CSc1nnc(-c2ccccc2OC)o1", "values": [{"measurement": "proportion of mobile C. elegans dauer larvae", "setting": "[1]", "result": 1}, {"measurement": "proportion of mobile D. dipsaci", "setting": "Ditylenchus dipsaci", "result": 1}]}
{"smiles": "O=C(CSc1nnc(-c2ccco2)o1)Nc1cccc2ccccc12", "values": [{"measurement": "proportion of mobile C. elegans dauer larvae", "setting": "[1]", "result": 1}, {"measurement": "proportion of mobile D. dipsaci", "setting": "Ditylenchus dipsaci", "result": 1}]}
{"smiles": "Cc1cccc(-c2noc(-c3ccc(Br)cc3)n2)c1", "values": [{"measurement": "proportion of mobile C. elegans dauer larvae", "setting": "[1]", "result": 1}, {"measurement": "proportion of mobile D. dipsaci", "setting": "Ditylenchus dipsaci", "result": 1}]}
{"smiles": "Cc1ccc(CSc2nnc(-c3ccco3)o2)cc1", "values": [{"measurement": "proportion of mobile C. elegans dauer larvae", "setting": "[1]", "result": "0.167 (active)"}, {"measurement": "proportion of mobile D. dipsaci", "setting": "Ditylenchus dipsaci", "result": 1}]}
{"smiles": "Clc1cccc(-c2nc(-c3ccncc3)no2)c1", "values": [{"measurement": "proportion of mobile C. elegans dauer larvae", "setting": "[1]", "result": 1}, {"measurement": "proportion of mobile D. dipsaci", "setting": "Ditylenchus dipsaci", "result": 1}]}
